The full ranking holds about 68,000 sequences; the median of “fluorescence intensity (a.u.)” is about 9,100, and the highest 2% start at about 16,000. Shown is part of a subset that was picked to be rich in the highest values.

Sequence of OsWRKY34 (Q0JBA9 entry or part of it): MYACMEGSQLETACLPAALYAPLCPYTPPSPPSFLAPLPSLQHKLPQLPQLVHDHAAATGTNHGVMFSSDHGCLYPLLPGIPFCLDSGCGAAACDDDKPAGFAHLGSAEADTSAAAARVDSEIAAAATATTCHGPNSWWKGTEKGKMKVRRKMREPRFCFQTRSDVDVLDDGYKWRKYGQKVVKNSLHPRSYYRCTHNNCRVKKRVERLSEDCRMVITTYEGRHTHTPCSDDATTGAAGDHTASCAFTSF

This experiment has as its target OsWRKY34 (Oryza sativa, UniProt Q0JBA9 1-250). The experiment can be described thus: protein-binding microarray (RPBM); PBS, 2% BSA, 51.3 ng/ul salmon testes DNA, 50 uM zinc acetate, 200 nM TF, 25 C, 1 h; high values mean tight binding. Conditions: protein: recombinant; tags: N-terminal polyhistidine and DsRed monomer fusion (pET32a); label: CyDye5-dUTP incorporated in the synthesized complementary strand; 3' TTTTT single-stranded linker to array surface; dsDNA, one strand shown. The method in brief: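 Transcription factors were made in E. coli BL21-CodonPlus as N-terminal fusions to a polyhistidine tag and DsRed, then purified on Ni–NTA. After primer extension with Cy5-dUTP and blocking with 2% BSA, a custom Agilent array was exposed for 1 h at 25 °C to 200 nM protein in PBS, 2% BSA, salmon testes DNA and 50 µM zinc acetate. Washed arrays were scanned on an Axon 4000B, and the binding signal is per-feature fluorescence intensity in arbitrary units.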
Consider “TACATGTGGGTCCCATGGGTTTTATTATCTTTTTCGGATCCGGAGTCACCTAGTGCAG”, for which the binding signal is 9360 fluorescence intensity (a.u.).
Consider “GAGATGCGGCACGGTTGGCTTGTTGACTTTTTCCGGCCCGCGGAGTCACCTAGTGCAG”, for which the binding signal was 17500 fluorescence intensity (a.u.).
Consider “AGCACATAGCTAGTTAGCCACATATTATTTGATCACTAAACGGAGTCACCTAGTGCAG”, for which the binding signal is 8980 fluorescence intensity (a.u.).
Then “AGTCTGGATTCTTGGAGGTCAACTTTGGTCAACGGTGGGGCGGAGTCACCTAGTGCAG”, with 14200 fluorescence intensity (a.u.).
In the case of “CGCGTAACCCACCCAATGTTTCACTCCTGCAGCACTTGACCGGAGTCACCTAGTGCAG”, the binding signal was 9370 fluorescence intensity (a.u.).
As to “TGCAATTCGTACTTTTTCCTACAATTAAACAGCTACATGTCGGAGTCACCTAGTGCAG”, the binding signal was 9500 fluorescence intensity (a.u.).
Regarding “TCCGCTGCCTTCGATTCTTGGTAAGCCCCTAATTCTCCTTCGGAGTCACCTAGTGCAG”, the binding signal is 8420 fluorescence intensity (a.u.).
Then “TTTTTAGGGTGTGGGTATTAGTTGGAAAATACAATAAATGCGGAGTCACCTAGTGCAG”, with 9530 fluorescence intensity (a.u.); and “CGCCCACCCACGCATCCATCCATCGATCGCAGCCAAATTCCGGAGTCACCTAGTGCAG”, with 9430 fluorescence intensity (a.u.).
For “TTTTATATCCCTCACCGTACGATCCAACGTTCCGATTTCTCGGAGTCACCTAGTGCAG” the value was 8890 fluorescence intensity (a.u.); for “ATCGCCGCAACCACCAACCTCTCGAGGCCGTTCGAATCCCCGGAGTCACCTAGTGCAG”, 12300 fluorescence intensity (a.u.).
“ACTTCTACTCCTACTTCCCTGTGTGGCCCACAGCTAGATACGGAGTCACCTAGTGCAG”: the binding signal is 10300 fluorescence intensity (a.u.).
Then “ATTTCCAAGCTCTCTTTGCAGTTACTCCTCGGTGTGCTCCCGGAGTCACCTAGTGCAG”, with 8250 fluorescence intensity (a.u.); and “TGTTCTTGCTACGCTGGGAGGGGAGGGGTGGCGCCGCGGCCGGAGTCACCTAGTGCAG”, with 21700 fluorescence intensity (a.u.).
Then “AAGATAGATGCCACTAATTTTTACACTGTATTTTGTAACTCGGAGTCACCTAGTGCAG”, with 8290 fluorescence intensity (a.u.); and “ATTTTATATGATTTCTTACAGACTTTTTTTATCATTTTACCGGAGTCACCTAGTGCAG”, with 9760 fluorescence intensity (a.u.).
For “TATTACTCCCTTCGTATTTTAATGTATGACGCCGTTGACTCGGAGTCACCTAGTGCAG” the value was 8820 fluorescence intensity (a.u.); for “TGGTCGGGTGTTTTTGTGATTGATGGTTTTGGTAGACGGGCGGAGTCACCTAGTGCAG”, 11200 fluorescence intensity (a.u.); for “AAGTTTTTGGGTAGTGCTTTTGCGCGCTTTCTCTTGGCTGCGGAGTCACCTAGTGCAG”, 8150 fluorescence intensity (a.u.).
For the sequence “GGTGGCGGGGCATCTCGCCGCCGACGGCTCGAGGAGGAAACGGAGTCACCTAGTGCAG”, the binding signal was 18400 fluorescence intensity (a.u.).
Then “TTACTCCTGGACCAGCATTGCTACAACTATCATTTTCTCCCGGAGTCACCTAGTGCAG”, with 9840 fluorescence intensity (a.u.).
Then “CTCTCTCTCTCTCTCTCTCTCTCTCTCCAACGCGCGCGCGCGGAGTCACCTAGTGCAG”, with 8700 fluorescence intensity (a.u.); and “TCTCTTTCTCTCTCTCCTCTTCTTCCTTGGCGAGTTGTGCCGGAGTCACCTAGTGCAG”, with 8080 fluorescence intensity (a.u.).
For the sequence “TATATATATATATATATATATATATATGTGTGTGTGTGTTCGGAGTCACCTAGTGCAG”, the binding signal was 14600 fluorescence intensity (a.u.).
As for “CCACGATCACATTCACCTCCCATCCCACGACGTTGCTCTCCGGAGTCACCTAGTGCAG”, the binding signal is 8850 fluorescence intensity (a.u.).
Regarding “TTACTATACTATTAATATCTGATCACACCTGTCATACACACGGAGTCACCTAGTGCAG”, the binding signal is 9710 fluorescence intensity (a.u.).
For “TTCATGTCAGAATCCTATGTTTTTCCTATTCCTTTGTTTTCGGAGTCACCTAGTGCAG”, the binding signal was 11000 fluorescence intensity (a.u.).
For “TCTCCTATCCAGTTGGATTCCCAAAATTTCGCCTTTCGTCCGGAGTCACCTAGTGCAG” the value was 8070 fluorescence intensity (a.u.); for “ATATAAGGGATTTTGAGTTTTTGATTGCAACGTTTGACCACGGAGTCACCTAGTGCAG”, 8550 fluorescence intensity (a.u.); for “ATTTTGACTTTTTCTTGTACTGTTTGACCATTCATCTTATCGGAGTCACCTAGTGCAG”, 16200 fluorescence intensity (a.u.).
Consider “TTTTTTGGTTGTTGATATGATGTTCTTTTTTCCTCATTCTCGGAGTCACCTAGTGCAG”, for which the binding signal was 8990 fluorescence intensity (a.u.).
“ACGGGGACAGGGAGAGGAGCGGGGATTTTGTGGCGGGAGACGGAGTCACCTAGTGCAG”: the binding signal is 9460 fluorescence intensity (a.u.).
“ATACAATCTACTTGAATCGTTTTTTCTTTACTTTTCAGTTCGGAGTCACCTAGTGCAG”: the binding signal is 9840 fluorescence intensity (a.u.).
For “ATCAAATGGTCATTCCAACGGTTGTCCTGTGCTTTTGTAACGGAGTCACCTAGTGCAG” the value was 8020 fluorescence intensity (a.u.); for “CCTCTTCGAAGCCGTGAAATCTCAGCCGTCCATCCATGATCGGAGTCACCTAGTGCAG”, 9040 fluorescence intensity (a.u.).
For “GCTTCGCTTTGCGCTCTCTCTATCTCTCTCTCTTCCAAAACGGAGTCACCTAGTGCAG” the value was 8490 fluorescence intensity (a.u.); for “GCTTCACCTTCGGCTTCGACTTCGGCTTCGTTTCCTCTTCCGGAGTCACCTAGTGCAG”, 18600 fluorescence intensity (a.u.); for “TTTTCGCATGTTTCTTTTCTTTTTTTTTCTTTTCTTTTCCCGGAGTCACCTAGTGCAG”, 16600 fluorescence intensity (a.u.).
For “TACTCCTTATATTCCTTCATTTTTCAGCCTCGATCAGCTCCGGAGTCACCTAGTGCAG” the value was 8130 fluorescence intensity (a.u.).
On to “TGTAGTAATTGGGTATCTTCATCATTTGTCCTAAAAAAGTCGGAGTCACCTAGTGCAG”, for which the binding signal is 8080 fluorescence intensity (a.u.).
Then “ATCGTTATCTATTGCCGTATGTTATTTCGTTGTTCCGTCTCGGAGTCACCTAGTGCAG”, with 8920 fluorescence intensity (a.u.); and “GATTTGGTGGGTTATAATTTTATAGTAAGAGGGGATTTTACGGAGTCACCTAGTGCAG”, with 16100 fluorescence intensity (a.u.); and “CCGTGGTTGGGGTGGTGGGCCGGGGTGTTACGTTAATGGGCGGAGTCACCTAGTGCAG”, with 16500 fluorescence intensity (a.u.).
For “TCCAACTCACTTATCTCGTTTTCCGCGCACACGTTTTTTACGGAGTCACCTAGTGCAG” the value was 16500 fluorescence intensity (a.u.).

Source of the values: publication PMC7819943, “Rice protein-binding microarrays: a tool to detect cis-acting elements near promoter regions in rice”.
